In PubChem BioAssay (NCATS):
Where “and” joins values, the source holds several entries; their conditions need not be identical. Identical values can stand only once. Inconclusive results are not listed. Calls of active or inactive are those of the source. Unless noted, the call rests on the fitted dose curve; in most records, active means well fitted curve in either direction with a large enough effect (not every such curve was filed as active); inconclusive means small, poorly fitted or top-dose-only effect, or another doubt; inactive means flat fitted curve, though single readings scatter.

Legend:
[1] = AP1 Signaling Pathway (AID 357); conditions: ME-180 AP-1-bla reporter, EGF-induced, beta-lactamase ratio, 5 h; at 7.69 µM (top of the series) unless noted;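 further: ME-180 reporter cells stimulated with EGF at its EC50 level; on the % scale 0 is the no-effect control and ±100 the full control effect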
In short: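 A ratiometric CCF4 readout (405 nm excitation; 460 and 530 nm emission) quantified AP-1-driven beta-lactamase in ME-180 cells after 5 h with compound and EC50 EGF; AC50 values were derived for activators and inhibitors.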

[2] = molecular target: Cytochrome P450 1A2 (Homo sapiens) (UniProt P05177); experiment: p450-cyp1a2 (AID 410; calls by dose curve; further: potency means the concentration at half of the fitted maximal effect;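 on activity change, negative = inhibition: -100% = full effect of reference inhibitor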)
In short: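 20nM CYP1A2 with 100uM Luciferin-ME (at Km) in 100mM KPO4; compound preincubated 10 min, NADPH regeneration added, 60 min at room temperature. Luciferin quantified by luminescence after detection reagent; normalized to 57 uM furafylline.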

[3] = NFAT Signaling Pathway (AID 444); conditions: Jurkat NFAT-bla M1, carbachol, beta-lactamase ratio, 5 h; at 7.69 µM (top of the series) unless noted;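 further: carbachol stimulus at about its EC50 of 1 µM final; on the % scale 0 is the no-effect control and ±100 the full control effect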
In short: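 Jurkat cells with NFAT-driven β-lactamase reporter and co-expressed M1 receptor, stimulated with carbachol (final 1 uM, ~EC50), compound titration, 5 h at 37 °C. CCF4 loaded 1 h at RT; 460/530 nm ratio gave %activity and AC50.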

[4] = Stat Signaling Pathway (AID 446); conditions: ME-180 SIE beta-lactamase reporter, IL-6 stimulated, 5 h; at 7.69 µM (top of the series) unless noted;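 further: ME-180 cervical cancer cells given 40 pM IL-6 alongside compound; SIE-controlled beta-lactamase reporter measured as 460/530 nm FRET emission ratio; on the % scale 0 is the no-effect control and ±100 the full control effect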
In short: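 Reporter line: ME-180 cervical carcinoma, SIE-beta-lactamase. Treatment: compound with 40 pM IL-6, 5 hrs, 37 C, in low-serum OPTI-MEM with 10 mM HEPES pH 7.3. Detection: 460/530 nm fluorescence.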

[5] = molecular target: Glucocorticoid receptor (Homo sapiens) (UniProt P04150); experiment: GR-GFP Redistribution (AID 450;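 active means compounds whose dose series gives a full or clear partial fitted curve of increased nuclear translocation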; further: potency means the concentration at half of the fitted maximal effect); conditions: U2OS GR-GFP nuclear translocation, laser cytometry, 2 h
[6] = molecular target: Glucocorticoid receptor (Homo sapiens) (UniProt P04150); experiment: GR-EFC Redistribution (AID 451; calls by dose curve; further: potency means the concentration at half of the fitted maximal effect); conditions: CHO-K1 GR-EFC translocation, beta-gal luminescence, 2 h
In short: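 CHO-K1 cells expressing nuclear EA and GR-ED fragments of b-gal; compounds titrated up to 46 uM final, 2 h at 37 C. GR nuclear translocation read as complemented b-gal luminescence after 1 h RT detection.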

[7] = molecular target: Mitogen-activated protein kinase 10 (Mus musculus) (UniProt Q61831); experiment: JNK3 AlphaScreen Assay (AID 530);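 further: kinase came from lysate of stimulated human HepG2 cells; signal reports phosphorylation of biotinylated GST-cJun 1-79 at Ser73 with 10 µM ATP; on the % scale 0 is the no-effect control and ±100 the full control effect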
In short: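 Pre-activated (IL-1β/TNFα) JNK3 in HepG2 lysates phosphorylates biotin-GST-cJun(1-79), 10 uM ATP; anti-phospho-cJun(Ser73) AlphaScreen read at room temperature, pH 7.6 Tris buffer. Compounds pre-incubated 15 min as titrations.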

[8] = molecular target: Ubiquitin carboxyl-terminal hydrolase 1 (Homo sapiens) (UniProt O94782); experiment: Inhibitors of USP1/UAF1: Pilot qHTS (AID 504865; active means well fitted inhibition curve with a large enough effect;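 further: rhodamine fluorescence freed from ubiquitin-rhodamine substrate followed over time; top concentration of the series differs between compounds; on the % scale 0 is the no-effect control and ±100 the full control effect; nearly all actives have a fitted effect of over 35% in size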)
In short: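 Kinetic fluorescence assay: 1nM USP1/UAF1, 15 min compound preincubation, then 150nM Ub-Rho; 480/540 nm.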

[9] = qHTS Assay for Lipid Storage Modulators (AID 1519; calls by dose curve); conditions: Drosophila S3 cells, BODIPY lipid droplet/cell ratio, laser cytometry, cells loaded with oleic acid; for activity change, negative = inhibition: at 57.5 µM (top of the series)
In short: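 Cells seeded at 5,000 per well were treated with compounds over a concentration series and loaded with oleic acid (400 uM, as added). Lipid droplet fluorescence (488 nm excitation, 500-530 nm channel) was read by laser-scanning cytometry and normalized to 20 uM Triacsin C.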

[10] = molecular target: 3',5'-cyclic-AMP phosphodiesterase 4B (Homo sapiens) (UniProt Q07343); experiment: qHTS Assay for Inhibitors of PDE-IV (AID 607; active means well fitted activation curve with a large enough effect in the main read-out, with a control signal flat, not every such curve was filed as active; further: % of control where 0% means no effect)
In short: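 Cell-based read-out of cAMP via a modified cyclic nucleotide-gated channel and membrane potential dye (535/590 nm) in HEK293 cells expressing PDE4 endogenously. Compounds tested up to 22.9 uM final; 100 uM RO 20-1724 reference.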

[11] = measured here: cell count channel max response
[12] = measured here: lipid channel max response

Sequence of 3',5'-cyclic-AMP phosphodiesterase 4B (Homo sapiens) (Q07343 whole entry, looked up): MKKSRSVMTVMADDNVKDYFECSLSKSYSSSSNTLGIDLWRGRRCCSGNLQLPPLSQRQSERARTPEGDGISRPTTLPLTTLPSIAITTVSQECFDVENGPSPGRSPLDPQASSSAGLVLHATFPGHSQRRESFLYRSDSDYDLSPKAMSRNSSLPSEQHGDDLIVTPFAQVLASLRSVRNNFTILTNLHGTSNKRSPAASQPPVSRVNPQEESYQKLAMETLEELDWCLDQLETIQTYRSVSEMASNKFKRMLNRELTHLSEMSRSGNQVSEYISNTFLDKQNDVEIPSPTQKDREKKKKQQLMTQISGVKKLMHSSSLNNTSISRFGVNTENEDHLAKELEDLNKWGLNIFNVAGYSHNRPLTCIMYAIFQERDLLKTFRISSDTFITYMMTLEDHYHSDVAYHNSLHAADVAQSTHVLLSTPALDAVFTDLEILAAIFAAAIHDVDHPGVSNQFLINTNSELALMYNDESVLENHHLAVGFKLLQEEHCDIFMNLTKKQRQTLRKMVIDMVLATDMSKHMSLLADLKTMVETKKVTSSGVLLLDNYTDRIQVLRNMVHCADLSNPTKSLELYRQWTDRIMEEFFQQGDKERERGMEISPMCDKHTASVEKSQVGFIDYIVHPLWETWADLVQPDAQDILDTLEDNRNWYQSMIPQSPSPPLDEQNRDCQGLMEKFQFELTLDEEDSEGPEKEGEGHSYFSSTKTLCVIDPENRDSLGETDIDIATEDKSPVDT
Sequence of Ubiquitin carboxyl-terminal hydrolase 1 (Homo sapiens) (O94782 whole entry, looked up): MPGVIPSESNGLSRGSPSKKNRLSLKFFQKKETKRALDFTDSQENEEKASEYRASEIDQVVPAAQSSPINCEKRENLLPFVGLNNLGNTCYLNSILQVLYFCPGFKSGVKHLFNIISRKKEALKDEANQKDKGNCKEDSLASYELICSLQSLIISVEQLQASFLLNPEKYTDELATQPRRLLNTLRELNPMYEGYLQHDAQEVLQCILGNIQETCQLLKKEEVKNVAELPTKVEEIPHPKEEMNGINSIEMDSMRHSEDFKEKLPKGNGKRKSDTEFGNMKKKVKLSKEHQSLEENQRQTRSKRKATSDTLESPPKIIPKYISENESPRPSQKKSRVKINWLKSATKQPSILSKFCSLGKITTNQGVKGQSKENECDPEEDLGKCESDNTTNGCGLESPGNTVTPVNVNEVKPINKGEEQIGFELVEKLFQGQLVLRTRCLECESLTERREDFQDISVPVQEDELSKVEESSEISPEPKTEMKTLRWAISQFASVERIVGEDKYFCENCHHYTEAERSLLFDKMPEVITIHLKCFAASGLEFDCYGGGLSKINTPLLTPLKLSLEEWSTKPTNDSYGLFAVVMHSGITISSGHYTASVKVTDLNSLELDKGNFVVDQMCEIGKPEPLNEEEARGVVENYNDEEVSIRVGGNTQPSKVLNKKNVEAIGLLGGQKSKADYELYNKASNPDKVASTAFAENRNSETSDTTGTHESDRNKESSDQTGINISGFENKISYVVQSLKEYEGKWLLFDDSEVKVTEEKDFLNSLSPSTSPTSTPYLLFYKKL
Sequence of Cytochrome P450 1A2 (Homo sapiens) (P05177 whole entry, looked up): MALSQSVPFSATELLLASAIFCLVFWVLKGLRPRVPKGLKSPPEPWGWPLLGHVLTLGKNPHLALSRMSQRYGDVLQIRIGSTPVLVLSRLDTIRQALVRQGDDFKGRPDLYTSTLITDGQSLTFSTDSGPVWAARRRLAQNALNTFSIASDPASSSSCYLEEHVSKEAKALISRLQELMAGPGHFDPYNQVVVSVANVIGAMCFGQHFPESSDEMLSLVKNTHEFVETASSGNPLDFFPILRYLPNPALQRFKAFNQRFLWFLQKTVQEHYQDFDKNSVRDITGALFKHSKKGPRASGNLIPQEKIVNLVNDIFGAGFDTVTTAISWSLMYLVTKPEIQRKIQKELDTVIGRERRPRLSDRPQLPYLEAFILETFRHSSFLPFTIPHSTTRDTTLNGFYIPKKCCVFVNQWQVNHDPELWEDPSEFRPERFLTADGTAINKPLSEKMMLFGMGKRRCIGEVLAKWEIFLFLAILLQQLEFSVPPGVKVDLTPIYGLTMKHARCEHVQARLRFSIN
Sequence of Glucocorticoid receptor (Homo sapiens) (P04150 whole entry, looked up, the tested form may be a part): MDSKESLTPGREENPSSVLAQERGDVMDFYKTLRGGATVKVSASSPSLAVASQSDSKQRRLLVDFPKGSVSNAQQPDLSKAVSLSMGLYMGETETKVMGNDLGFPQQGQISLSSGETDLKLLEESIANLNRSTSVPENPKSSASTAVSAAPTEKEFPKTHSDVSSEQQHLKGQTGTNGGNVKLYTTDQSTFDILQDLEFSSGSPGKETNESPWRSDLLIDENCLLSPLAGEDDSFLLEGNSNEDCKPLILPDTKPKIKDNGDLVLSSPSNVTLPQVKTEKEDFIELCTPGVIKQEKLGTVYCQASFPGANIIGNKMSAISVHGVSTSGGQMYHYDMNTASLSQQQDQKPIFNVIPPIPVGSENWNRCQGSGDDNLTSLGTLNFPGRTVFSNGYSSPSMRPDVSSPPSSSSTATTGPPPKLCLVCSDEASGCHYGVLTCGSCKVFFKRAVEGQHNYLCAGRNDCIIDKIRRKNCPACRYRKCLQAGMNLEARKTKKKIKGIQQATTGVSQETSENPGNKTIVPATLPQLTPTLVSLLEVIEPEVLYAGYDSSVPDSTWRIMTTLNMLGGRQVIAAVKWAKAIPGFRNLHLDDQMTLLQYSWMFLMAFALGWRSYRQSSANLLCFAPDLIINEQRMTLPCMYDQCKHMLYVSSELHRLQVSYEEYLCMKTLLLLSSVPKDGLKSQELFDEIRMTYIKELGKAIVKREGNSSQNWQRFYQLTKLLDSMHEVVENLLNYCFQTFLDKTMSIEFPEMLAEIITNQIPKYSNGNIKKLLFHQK

CN(C)c1ncc2nc(-c3cccs3)c(=O)n(-c3ccccc3)c2n1
inactive: activity change, negative = inhibition [1] -9.21% | activity change, negative = inhibition [3] 6.03% | activity, negative = inhibition [4] 21.3% | Potency [5] > 9.22 µM | Potency [6] > 46 µM | Potency [7] | Potency [8]
active: Potency [2] 31.6 µM

Nc1ncnc2c1ncn2C1OC(CO)C(O)C1O (stereo unspecified)
inactive: activity change, negative = inhibition [9] 9.6% and 14.7%
19.8% and 38.9%: max response [9, 11]
31.9% and 67.8%: max response [9, 12]

CS(=O)(=O)Nc1cccc(-c2cncnc2Nc2ccccc2)c1
inactive: activity change, negative = inhibition [1] -20.2% | activity change, negative = inhibition [3] 23.9% | activity, negative = inhibition [4] -2.71% | Potency [5] > 46 µM | Potency [6] > 46 µM | Potency [7] | Potency [10] | Potency [8]
active: Potency [2] 5.01 µM

COc1cccc(Cn2c(=O)cnc3cnc(N4CCOCC4)nc32)c1
inactive: activity change, negative = inhibition [1] -21.3% | activity change, negative = inhibition [3] -0.938% | activity, negative = inhibition [4] -11% | Potency [5] > 9.22 µM | Potency [6] > 46 µM | Potency [7]

O=c1c(-c2ccc(F)cc2)nc2cncnc2n1Cc1ccc(F)cc1
inactive: activity change, negative = inhibition [1] -9.76% | activity change, negative = inhibition [3] -10% | activity, negative = inhibition [4] -2.38% | Potency [5] > 9.22 µM | Potency [6] > 46 µM | Potency [7] | Potency [10] | Potency [8]

O=c1c(O)c(-c2ccc(O)cc2)oc2ccccc12
-1%: max response [9, 12]
-12.3%: max response [9, 11]
inactive: activity change, negative = inhibition [9] 8.84%

CC(CCC(=O)O)C1CCC2C3C(O)C[C@@H]4CC(O)CC[C@@]4(C)C3CC[C@@]12C (stereo partly specified)
15% and 25.1%: max response [9, 12]
13% and 15.4%: max response [9, 11]
inactive: activity change, negative = inhibition [9] 1.17% and 5.02% | Potency [8]

CS(=O)(=O)N1CCC2(CCN(Cc3ccc(C#N)cc3)CC2)CC1
inactive: activity change, negative = inhibition [1] 3.08% | activity, negative = inhibition [4] 3.96% | Potency [7] | Potency [10]

CCNc1ncc2nc(-c3ccc(F)cc3)c(=O)n(-c3ccccc3)c2n1
active: Potency [2] 0.398 µM
inactive: Potency [5] > 9.22 µM | Potency [6] > 46 µM | Potency [7] | Potency [8]

Cc1cnc(CNc2cc(-c3ccccc3CN(C)C)ncn2)cn1
inactive: activity change, negative = inhibition [1] 17.7% | activity change, negative = inhibition [3] -9.03% | activity, negative = inhibition [4] 7.96% | Potency [5] > 46 µM | Potency [6] > 46 µM | Potency [7] | Potency [10] | Potency [8]

COc1ccc(C(=O)N2CCC[C@@]3(CCN(Cc4cc(C(F)(F)F)cc(C(F)(F)F)c4)C3)C2)cc1
inactive: activity change, negative = inhibition [1] 16.8% | Potency [2] | activity change, negative = inhibition [3] -5.26% | activity, negative = inhibition [4] -1.38% | Potency [6] > 46 µM | Potency [7] | Potency [10]

Nc1ccccc1C(=O)CC(N)C(=O)O (stereo unspecified)
inactive: activity change, negative = inhibition [9] 9.57% and 2.83%
21.6% and 17.6%: max response [9, 12]
10.9% and 14.4%: max response [9, 11]

COc1ccc(CNc2nc(-c3ccc4c(c3)OCO4)nc3ccccc23)c(OC)c1
inactive: activity change, negative = inhibition [1] 0.828% | activity, negative = inhibition [4] 2.14% | Potency [5] > 46 µM | Potency [6] > 46 µM | Potency [7] | Potency [10] | Potency [8]
active: Potency [2] 3.98 µM

FC(F)(F)c1ccccc1-c1cc(NCc2cccnc2)ncn1
active: Potency [2] 3.98 µM
inactive: activity change, negative = inhibition [1] -2.3% | activity change, negative = inhibition [3] 4.08% | activity, negative = inhibition [4] -3% | Potency [5] > 46 µM | Potency [6] > 46 µM | Potency [7] | Potency [10] | Potency [8]

COc1cccc(Nc2ncc3nc(CCc4ccccc4)c(=O)n(Cc4cccs4)c3n2)c1
inactive: activity, negative = inhibition [4] -28.9% | Potency [5] > 9.22 µM | Potency [6] > 46 µM | Potency [7] | Potency [10] | Potency [8]
active: Potency [2] 3.16 µM

CS(=O)(=O)N1CCC[C@@]2(CCN(c3ncccn3)C2)C1
inactive: activity change, negative = inhibition [1] -9.3% | Potency [2] | activity change, negative = inhibition [3] 16.2% | activity, negative = inhibition [4] -19.8% | Potency [6] > 46 µM | Potency [7] | Potency [10]

COc1cccc(Cn2c(=O)c(-c3ccc(F)cc3)nc3cnc(N4CCOCC4)nc32)c1
inactive: Potency [5] > 9.22 µM | Potency [6] > 46 µM | Potency [7] | Potency [10] | Potency [8]

COc1ccc(C(=O)N2CCC[C@@]3(CCN(c4cccc(-c5ccccc5)c4)C3)C2)cc1
inactive: activity change, negative = inhibition [1] 8.11% | activity change, negative = inhibition [3] -15.1% | activity, negative = inhibition [4] -9.84% | Potency [6] > 46 µM
active: Potency [2] 12.6 µM

Cn1c(=O)c(-c2ccc(Cl)cc2)nc2cnc(Oc3ccccc3)nc21
active: Potency [2] 0.2 µM
inactive: activity, negative = inhibition [4] 2.85% | Potency [5] > 9.22 µM | Potency [6] > 46 µM | Potency [7] | Potency [10]

CCNc1ncc2nc(-c3cccs3)c(=O)n(Cc3cccc(OC)c3)c2n1
active: Potency [2] 0.126 µM
inactive: activity change, negative = inhibition [1] 19.3% | Potency [5] > 9.22 µM | Potency [6] > 46 µM | Potency [7] | Potency [10] | Potency [8]

COc1cccc(Cn2c(=O)c(-c3cccs3)nc3cnc(Nc4ccccc4)nc32)c1
inactive: activity change, negative = inhibition [1] -5.18% | activity change, negative = inhibition [3] -18.8% | activity, negative = inhibition [4] -0.21% | Potency [5] > 9.22 µM | Potency [6] > 46 µM | Potency [7] | Potency [10]

Nc1ccn(C2OC(CO)C(O)C2O)c(=O)n1 (stereo unspecified)
-5.62% and 10.3%: max response [9, 12]
inactive: activity change, negative = inhibition [9] 2.01% and 0.795%
-9.2% and 5.05%: max response [9, 11]

COc1ncc2nc(-c3cc(F)cc(F)c3)c(=O)n(Cc3cccs3)c2n1
inactive: activity change, negative = inhibition [1] 14.2% | activity change, negative = inhibition [3] -10.4% | activity, negative = inhibition [4] 4.55% | Potency [5] > 9.22 µM | Potency [6] > 46 µM | Potency [7] | Potency [10]

CC(=O)N1CCC2(CC1)CCN(C(=O)Nc1cccc(C#N)c1)CC2
inactive: activity change, negative = inhibition [1] 4.49% | activity change, negative = inhibition [3] 8.82% | activity, negative = inhibition [4] 3.47% | Potency [6] > 46 µM | Potency [7] | Potency [10]

CN(C)c1ncc2nc(-c3ccc(Cl)cc3)c(=O)n(C3CC3)c2n1
inactive: Potency [5] > 9.22 µM | Potency [6] > 46 µM | Potency [7] | Potency [10]

COc1ccc(-c2nc3cnc(OC)nc3n(Cc3ccc(F)cc3)c2=O)cc1
inactive: activity change, negative = inhibition [1] 8.95% | activity change, negative = inhibition [3] -6.96% | activity, negative = inhibition [4] 5.66% | Potency [5] > 9.22 µM | Potency [6] > 46 µM | Potency [7]

Cc1cnc(CNc2cc(-c3cccc(C#N)c3)ncn2)cn1
inactive: activity change, negative = inhibition [1] 8.07% | activity change, negative = inhibition [3] 25.8% | activity, negative = inhibition [4] 7.04% | Potency [5] > 46 µM | Potency [6] > 46 µM | Potency [7] | Potency [10] | Potency [8]
active: Potency [2] 15.8 µM

CS(=O)(=O)Nc1cccc(-c2cc(NCc3cccs3)ncn2)c1
inactive: activity change, negative = inhibition [1] -14.7% | activity change, negative = inhibition [3] -3.98% | activity, negative = inhibition [4] -1.82% | Potency [5] > 46 µM | Potency [6] > 46 µM | Potency [7] | Potency [10]
active: Potency [2] 6.31 µM

COc1cccc(-c2nccc(NCc3cccs3)n2)c1
active: Potency [2] 0.2 µM
inactive: activity change, negative = inhibition [1] -9.78% | activity change, negative = inhibition [3] 15.4% | activity, negative = inhibition [4] -0.369% | Potency [5] > 46 µM | Potency [6] > 46 µM | Potency [7] | Potency [10]

N#Cc1cccc(-c2nc(Nc3ccccc3)c3ccccc3n2)c1
active: Potency [2] 1.26 µM
inactive: activity change, negative = inhibition [1] 3.06% | activity change, negative = inhibition [3] 15.5% | activity, negative = inhibition [4] 8.9% | Potency [5] > 46 µM | Potency [6] > 46 µM | Potency [7] | Potency [8]

c1ccc(Nc2ncncc2-c2ccc3c(c2)OCO3)cc1
active: Potency [2] 0.316 µM
inactive: activity change, negative = inhibition [1] -19.3% | activity change, negative = inhibition [3] 9.45% | activity, negative = inhibition [4] -14.2% | Potency [5] > 46 µM | Potency [6] > 46 µM | Potency [7] | Potency [8]
